Among the data in PubChem BioAssay (NCATS) are max response, outcome and Potency values, retold here.

In assay [1] the test system is CRL-7250. Description: Cytotoxic Profiling of Annotated Libraries Using Quantitative High-Throughput Screening (AID 1296008). Also: nearly all actives have a fitted effect of over 60% in size. As to max response: % is scaled to controls: 0 for no effect and ±100 for the full control effect. As to conditions: Five cell lines viability, CellTiter-Glo ATP luminescence, 48-72 h; max response: stronger effect = lower value. The procedure, abridged:
(§1)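 Cells exposed to compounds for 48 or 72 hr at 37 degrees Celsius. Viability read as ATP-coupled luminescence with CellTiter-Glo after 10 min at room temperature.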
A general note: In ATP-based viability assays light output follows the ATP content of the culture.

Assay [2] has as its system HEK293. The assay is described as above. As to conditions: Five cell lines viability, CellTiter-Glo ATP luminescence, 48-72 h; max response: stronger effect = lower value. A digest of the protocol: as §1
In assay [3] the test system is HaCat. The description is as above. As to conditions: Five cell lines viability, CellTiter-Glo ATP luminescence, 48-72 h; max response: stronger effect = lower value. The procedure, abridged:
as §1

For assay [4], the system named is KB-3-1. The assay is described as above. As to conditions: Five cell lines viability, CellTiter-Glo ATP luminescence, 48-72 h; max response: stronger effect = lower value. A digest of the protocol: as §1
The test system of assay [5] is NIH3T3. Described as above. As to conditions: Five cell lines viability, CellTiter-Glo ATP luminescence, 48-72 h; max response: stronger effect = lower value. A digest of the protocol: as §1
For assay [6], the system named is HACAT. Nature of the assay: qHTS assay to identify novel small-molecules to repurpose for Merkel cell carcinoma treatment (AID 1296009). Also: nearly all actives have a fitted effect of over 60% in size. As to conditions: MCC and control cell lines, CellTiter-Glo viability, 72 h; at 44.8 µM (top of the series) unless noted. A digest of the protocol:
(§2)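 Cells were treated for 72 hr at 37 degree celsius with compounds in 8- or 11-point dose response. Viability was read by CellTiter-Glo luminescence, normalized to no-cell (cytotoxicity) and DMSO controls.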

Assay [7] has as its system MCC-13. The description is as above. As to conditions: MCC and control cell lines, CellTiter-Glo viability, 72 h; series mostly up to 46 µM. The procedure, abridged: as §2
The test system of assay [8] is MKL-1. Described as above. As to conditions: MCC and control cell lines, CellTiter-Glo viability, 72 h; series mostly up to 46 µM. The procedure, abridged: as §2
For assay [9], the system named is MKL-2. The assay is described as above. As to conditions: MCC and control cell lines, CellTiter-Glo viability, 72 h; series mostly up to 46 µM. A digest of the protocol: as §2
The test system of assay [10] is UISO. Described as above. As to conditions: MCC and control cell lines, CellTiter-Glo viability, 72 h; series mostly up to 46 µM. A digest of the protocol: as §2
Assay [11] deals with WaGa. Described as above. As to conditions: MCC and control cell lines, CellTiter-Glo viability, 72 h; series mostly up to 46 µM. The procedure, abridged: as §2
Assay [12] has as its system C33A. Description: Primary qHTS to identify gynecologic anti-cancer compounds using libraries of approved drugs and bioactive compounds (AID 1345084). Also: % is scaled to controls: 0 for no effect and ±100 for the full control effect; nearly all actives have a fitted effect of over 55% in size. As to conditions: Gynecologic cancer cell panel viability, ATPlite luminescence, 48 h; series mostly up to 57.5 µM. A digest of the protocol:
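Luminescence from the ATPlite ATP-monitoring reagent indicates viable cell number; lower signal means cytotoxicity. Cells received compound 16 h after seeding and were exposed for 48 h across five concentrations.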
Background: Quantitative high-throughput screening tests each substance at several concentrations.

For assay [13], the system named is TAB109. Nature of the assay: qHTS profiling for inhibitors of Plasmodium falciparum proliferation (AID 504749). Also: nearly all actives have a fitted effect of over 60% in size. Also: potency is read from the fitted curve at half-maximal effect. As to conditions: P. falciparum in erythrocytes, SYBR Green DNA, 72 h; series mostly up to 28.7 µM. A digest of the protocol: (§3)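 P. falciparum-infected erythrocytes (0.3% parasitemia, 2.5% hematocrit) incubated with compound 72 h at 37 C, 5% CO2. Parasite DNA detected by SYBR Green after lysis, overnight at room temperature; normalised to 0.29 uM artemisinin and DMSO.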

The test system of assay [14] is TAB113. The assay is described as above. As to conditions: P. falciparum in erythrocytes, SYBR Green DNA, 72 h; series mostly up to 28.7 µM. The procedure, abridged: as §3
Assay [15] concerns TAB165. The assay is described as above. As to conditions: P. falciparum in erythrocytes, SYBR Green DNA, 72 h; series mostly up to 28.7 µM. The procedure, abridged:
as §3

The test system of assay [16] is CRL-7250. Description: qHTS assay to identify novel small-molecules to repurpose for Merkel cell carcinoma treatment (AID 1296009). Also: nearly all actives have a fitted effect of over 60% in size. As to conditions: MCC and control cell lines, CellTiter-Glo viability, 72 h; series mostly up to 44.8 µM. The procedure, abridged: as §2
In assay [17] the test system is HEK293T. Described as above. As to conditions: MCC and control cell lines, CellTiter-Glo viability, 72 h; at 44.8 µM (top of the series). A digest of the protocol:
as §2

Assay [18] has as its system MCC-26. Described as above. As to conditions: MCC and control cell lines, CellTiter-Glo viability, 72 h; series mostly up to 46 µM. A digest of the protocol:
as §2

Assay [19] has as its system NIH3T3. The description is as above. As to conditions: MCC and control cell lines, CellTiter-Glo viability, 72 h; at 44.8 µM (top of the series) unless noted. A digest of the protocol: as §2
Assay [20] deals with W2. Nature of the assay: qHTS profiling for inhibitors of Plasmodium falciparum proliferation (AID 504749). Also: nearly all actives have a fitted effect of over 60% in size. Also: potency is read from the fitted curve at half-maximal effect. As to conditions: P. falciparum in erythrocytes, SYBR Green DNA, 72 h; series mostly up to 28.7 µM. A digest of the protocol: as §3

Records with an inconclusive call do not appear. A number with no mark means an inactive call. Activity calls are given as the source filed them. Calls follow the shape of the dose curve; as a rule, active = well fitted curve in the direction sought with a large enough effect; inconclusive = small, poorly fitted or top-dose-only effect, or another doubt; inactive = no such curve, though single readings can be large; an effect the other way counts as inactive or inconclusive.

Turning to `N[C@@H]1C[C@H]1c1ccccc1`, the max response is -2.94% in assay [1], -4.85% in assay [2], -0.335% in assay [4] and 3.17% in assay [5]. Moreover, the compound was classed as inactive in assay [3] and in [6]. Moreover, the Potency entry in assay [7], in assay [8], in [9], in [10], in assay [11] and in [12] was “inactive” in each case.
For `Oc1ccccc1-c1ccccc1`, the Potency result in assay [13], in assay [14], in assay [15], in assay [7], in assay [18] and in [8] was “inactive” in each case. For the same compound, the Potency result in assay [9], in assay [10], in assay [11] and in [12] was “inactive” each time. For the same compound, the call in assay [1], in [2], in [5], in [16], in assay [17] and in [19] was inactive. For the same compound, the max response in assay [3] is 1.64%; in assay [4], 2.06%.
`C=C1CC[C@@]2(O)[C@H]3Cc4ccc(O)c5c4[C@@]2(CCN3CC2CC2)[C@H]1O5`: the Potency result in assay [13], in [14], in assay [15], in [7], in assay [18] and in assay [8] was “inactive” throughout. For the same compound, the Potency result in assay [9], in assay [10], in assay [11] and in assay [12] was “inactive” each time. For the same compound, the Potency in [20] was 6.75 µM (active). Further, the max response in assay [1] is 2.77%; in [2] it was -5.09%; in assay [4], 3.52%. Besides, the result in assay [3], in assay [5], in [6] and in [19] was inactive.
`CC(C)(C)NCC(O)c1cc(Cl)c(N)c(Cl)c1` (stereo unspecified): the Potency in [20] is 6.75 µM (active). Besides, the result in assay [1], in assay [5], in assay [16] and in assay [19] was inactive. Besides, the max response in assay [2] is -10.9%; in [3], -3.36%; in [4] it was -14.9%. Further, the Potency entry in assay [7], in assay [18], in [8], in assay [9], in assay [10] and in assay [11] was “inactive” in each case. The Potency entry in assay [12] was “inactive”.
`CCOP(=S)(OCC)Oc1cc(C)nc(C(C)C)n1`: the Potency result in [13], in assay [14], in assay [15], in assay [20], in assay [7] and in [18] was “inactive” throughout. Further, the Potency result in assay [8], in assay [9], in assay [10], in [11] and in [12] was “inactive” in each case. Besides, the max response is 1.07% in [1], 0.572% in [3], 7.03% in assay [4] and -12% in [5]. Further, the result in assay [2] and in [17] was inactive.
As for `CCC(C(N)=O)N1CCCC1=O` (stereo unspecified), the Potency entry in [13], in [14], in [15], in assay [7], in assay [8] and in [9] was “inactive” throughout. In addition, the Potency entry in [10], in [11] and in assay [12] was “inactive” throughout. Besides, the figures for the max response in assay [1], in [2] and in assay [4] were -0.833%, -1.93% and -5.57%, respectively. Also, the call in assay [3], in [5], in assay [6] and in assay [19] was inactive.
